# PubChem BioAssay
# The source made the active and inactive calls.
# How the values were obtained:
# [1] = system: Plasmodium falciparum Sir2 (PF13_0152, Sir2A); assay: Plasmodium falciparum Sir2A binding compounds – biochemical, small-molecule microarray, 635 nm fluorescence, primary screen (AID 1098); conditions: fluorescence 635 nm, higher = more signal;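 note: score merges spot fluorescence intensity with its signal-to-noise ratio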
# [2] = probe aDKK1 binding to arrayed compounds – biochemical, biotinylated probe, 635/667 nm fluorescence, primary screen (AID 1099); conditions: small-molecule microarray, higher = more signal;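 note: score merges 667nm spot fluorescence with signal to noise across triplicate slides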
# [3] = probe aCHRDL2 binding to arrayed compounds – biochemical, biotinylated probe, 635/667 nm fluorescence, primary screen (AID 1100); conditions: small-molecule microarray, higher = more signal
# [4] = change in splice reporter luminescence, either direction, cell-based, HEK293, spliceosome inhibition project, primary screen (AID 1101); conditions: HEK293 splicing luciferase reporter, 24 h, higher = more signal, called active from +8 up or from −8 down;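 note: HEK293 cells carrying a splicing-competent luciferase reporter gene; test concentration not given here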
# [5] = target: Fibroblast growth factor 10 (Homo sapiens) (UniProt O15520); assay: compounds binding fibroblast growth factor 10 – biochemical, small-molecule microarray, 635 nm fluorescence, primary screen (AID 1102); conditions: FGF10 binding, fluorescence 635 nm, higher = more signal
# Fibroblast growth factor 10 (Homo sapiens), sequence (O15520 whole entry, looked up): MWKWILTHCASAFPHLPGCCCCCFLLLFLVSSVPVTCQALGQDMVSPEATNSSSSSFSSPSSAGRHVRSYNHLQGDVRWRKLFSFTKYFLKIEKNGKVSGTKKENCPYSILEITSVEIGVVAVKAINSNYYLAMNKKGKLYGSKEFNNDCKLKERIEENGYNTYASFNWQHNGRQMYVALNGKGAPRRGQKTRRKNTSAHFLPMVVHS
# [6] = system: glycogen synthase kinase-3 (GSK3A per assay name; protocol says GSK3B); assay: compounds binding glycogen synthase kinase-3 – biochemical, small-molecule microarray, 635 nm fluorescence, GSK3A, primary screen (AID 1103); conditions: fluorescence 635 nm, higher = more signal; note: the record names both GSK3A and GSK3B
# [7] = target: Epidermal growth factor receptor (Homo sapiens) (UniProt P00533); assay: compounds binding epidermal growth factor receptor – biochemical, small-molecule microarray, 635 nm fluorescence, primary screen (AID 1104); conditions: EGFR binding, higher = more signal;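 note: score merges 667 nm emission intensity with spot signal to noise over triplicate slides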
# Epidermal growth factor receptor (Homo sapiens), sequence (P00533 whole entry, looked up): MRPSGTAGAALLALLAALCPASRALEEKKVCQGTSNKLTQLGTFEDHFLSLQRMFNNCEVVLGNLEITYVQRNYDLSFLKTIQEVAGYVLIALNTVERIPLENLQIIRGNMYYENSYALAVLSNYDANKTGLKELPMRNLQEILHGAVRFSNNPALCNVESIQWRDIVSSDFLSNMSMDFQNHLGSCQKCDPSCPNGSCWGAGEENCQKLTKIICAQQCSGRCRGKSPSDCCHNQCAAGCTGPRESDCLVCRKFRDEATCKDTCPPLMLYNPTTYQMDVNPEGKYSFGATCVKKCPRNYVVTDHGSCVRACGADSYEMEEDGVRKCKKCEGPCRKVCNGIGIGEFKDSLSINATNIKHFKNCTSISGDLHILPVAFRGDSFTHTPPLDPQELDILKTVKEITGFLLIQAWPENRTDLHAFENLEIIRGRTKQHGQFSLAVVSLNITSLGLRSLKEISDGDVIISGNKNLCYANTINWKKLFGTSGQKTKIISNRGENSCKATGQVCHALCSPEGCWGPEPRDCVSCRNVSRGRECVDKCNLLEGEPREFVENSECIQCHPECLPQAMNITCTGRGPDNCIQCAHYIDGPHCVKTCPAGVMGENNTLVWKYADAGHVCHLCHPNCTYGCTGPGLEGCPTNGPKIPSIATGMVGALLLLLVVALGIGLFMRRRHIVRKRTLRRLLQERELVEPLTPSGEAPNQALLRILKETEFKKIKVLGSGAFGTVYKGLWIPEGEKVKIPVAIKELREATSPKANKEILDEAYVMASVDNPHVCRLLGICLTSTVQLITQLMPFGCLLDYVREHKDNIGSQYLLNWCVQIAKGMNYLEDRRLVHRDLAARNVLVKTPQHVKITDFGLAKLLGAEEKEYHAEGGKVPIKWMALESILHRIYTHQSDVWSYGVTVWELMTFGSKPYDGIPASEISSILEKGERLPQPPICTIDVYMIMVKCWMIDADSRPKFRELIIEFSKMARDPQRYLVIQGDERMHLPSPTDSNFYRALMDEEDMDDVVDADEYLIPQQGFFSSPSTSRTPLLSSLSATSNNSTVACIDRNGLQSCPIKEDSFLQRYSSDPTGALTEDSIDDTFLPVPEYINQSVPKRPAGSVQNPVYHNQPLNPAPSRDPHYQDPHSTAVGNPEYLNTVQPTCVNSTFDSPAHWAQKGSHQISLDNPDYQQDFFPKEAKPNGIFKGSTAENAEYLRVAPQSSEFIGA
# [8] = target: Follistatin-related protein 3 (Homo sapiens) (UniProt O95633); assay: compounds binding follistatin-related protein 3 – biochemical, small-molecule microarray, 635 nm fluorescence, primary screen (AID 1105); conditions: FSTL3 binding, higher = more signal;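 note: score merges emission near 667 nm and signal to noise per printed spot across three slides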
# Follistatin-related protein 3 (Homo sapiens), sequence (O95633 whole entry, looked up): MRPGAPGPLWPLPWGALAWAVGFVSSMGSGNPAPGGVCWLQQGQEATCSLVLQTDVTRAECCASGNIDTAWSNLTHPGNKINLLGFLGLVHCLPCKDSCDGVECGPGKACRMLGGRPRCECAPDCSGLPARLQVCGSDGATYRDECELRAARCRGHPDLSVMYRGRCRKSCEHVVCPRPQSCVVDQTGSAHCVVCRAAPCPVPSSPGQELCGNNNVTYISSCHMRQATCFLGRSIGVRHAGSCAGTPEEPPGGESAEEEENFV
# [9] = target: Dickkopf-related protein 1 (Homo sapiens) (UniProt O94907); assay: small molecules binding DKK1 protein – biochemical, small-molecule microarray, 635 nm fluorescence scan, primary screen (AID 1106); conditions: higher = more signal;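 note: score merges emission near 667 nm with signal to noise over three replicate slides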
# Dickkopf-related protein 1 (Homo sapiens), sequence (O94907 whole entry, looked up): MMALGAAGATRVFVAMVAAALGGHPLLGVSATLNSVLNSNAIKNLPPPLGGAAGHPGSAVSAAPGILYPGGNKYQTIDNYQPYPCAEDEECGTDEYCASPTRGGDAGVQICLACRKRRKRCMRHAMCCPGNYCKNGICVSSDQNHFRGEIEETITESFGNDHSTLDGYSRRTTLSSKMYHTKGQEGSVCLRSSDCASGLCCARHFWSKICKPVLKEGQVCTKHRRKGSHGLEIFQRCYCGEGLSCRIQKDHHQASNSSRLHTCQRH
# [10] = system: Inhibin beta A chain (activin A); assay: small molecules binding activin A – biochemical, small-molecule microarray, 635 nm fluorescence scan, primary screen (AID 1107); conditions: INHBA, higher = more signal;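 note: mouse activin A protein probed at 4.33 µg/mL on printed slides; score merges bound-protein fluorescence near 667 nm with spot signal-to-noise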
# [11] = system: Human papillomavirus type 1a protein E7 (residues 44-93); assay: small molecules binding HPV E7 44-93 – biochemical, small-molecule microarray, residues 44-93, 635 nm fluorescence, primary screen (AID 1108); conditions: fluorescence 635 nm, higher = more signal;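 note: E7 fragment applied at 1 µg/mL in TBST for 1 h at 4 C; score combines spot fluorescence with its signal to noise ratio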
# [12] = hepatitis C replication reporter changes, two-sided – Huh7 cells, luciferase reporter, HCV replication inhibitor project, primary screen (AID 1109); conditions: Huh7 HCV replicon luciferase reporter, 48 h; higher = more signal;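 note: huh7 hepatoma cells harbouring a luciferase neomycin HCV replicon reporter; luciferase luminescence as measure of HCV replicon replication; test concentration not given here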
# [13] = target: Left-right determination factor 2 (Homo sapiens) (UniProt O00292); assay: small molecules binding LEFTY2 protein – biochemical, small-molecule microarray, 635 nm fluorescence scan, primary screen (AID 1110); conditions: higher = more signal
# Left-right determination factor 2 (Homo sapiens), sequence (O00292 whole entry, looked up): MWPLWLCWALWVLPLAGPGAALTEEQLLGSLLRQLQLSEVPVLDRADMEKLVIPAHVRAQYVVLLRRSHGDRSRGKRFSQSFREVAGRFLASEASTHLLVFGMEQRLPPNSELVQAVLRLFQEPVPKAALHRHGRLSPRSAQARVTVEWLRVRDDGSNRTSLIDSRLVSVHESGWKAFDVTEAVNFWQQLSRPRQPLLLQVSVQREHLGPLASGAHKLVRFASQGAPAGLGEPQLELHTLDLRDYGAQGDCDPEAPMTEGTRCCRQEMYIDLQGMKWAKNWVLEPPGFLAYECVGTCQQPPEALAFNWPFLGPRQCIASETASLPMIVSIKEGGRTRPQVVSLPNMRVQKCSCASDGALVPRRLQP
# [14] = target: Calmodulin-1 (Homo sapiens) (UniProt P0DP23); assay: small molecules binding calmodulin-1 with EGTA – biochemical, small-molecule microarray, Cy5-labelled CALM1, profiling panel (AID 1111); conditions: Cy5-CALM1 binding fluorescence, higher = more signal;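 note: labelled calmodulin applied in Tris saline Tween buffer holding calcium plus EGTA and DTT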
# [15] = target: Calmodulin-1 (Homo sapiens) (UniProt P0DP23); assay: small molecules binding Ca-loaded calmodulin-1 – biochemical, small-molecule microarray, Cy5-labelled CALM1, plus calcium, artefact control for SMM control-protein annotation, profiling panel (AID 1112); conditions: Cy5-CALM1 binding fluorescence, higher = more signal;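 note: score merges spot fluorescence with signal to noise from triplicate slides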
# [16] = probe aWnt5a binding to arrayed compounds – biochemical, biotinylated probe, 635/667 nm fluorescence, primary screen (AID 1113); conditions: small-molecule microarray, higher = more signal;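 note: score merges 667 nm fluorescence intensity with signal-to-noise per printed feature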
# [17] = probe aShh binding to arrayed compounds – biochemical, biotinylated probe, 635/667 nm fluorescence, primary screen (AID 1114); conditions: small-molecule microarray, higher = more signal;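 note: probe is biotin-labelled aShh protein from a stem cell growth factor screen; measures binding of labelled protein to compounds printed on the slide; score merges feature fluorescence at 667 nm with signal-to-noise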
# [18] = probe aNog binding to arrayed compounds – biochemical, biotinylated probe, 635/667 nm fluorescence, primary screen (AID 1115); conditions: small-molecule microarray, higher = more signal;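 note: probe is biotinylated aNog protein used at 0.15 µg/mL for 1 h at 4 C; z-score combines 667 nm fluorescence of each spot with its signal to noise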
# [19] = target: Torsin-1A-interacting protein 1 (Homo sapiens) (UniProt Q5JTV8); assay: compound microarray binding of lysate hLAP1 – cell lysate, small-molecule microarray, COS7 lysate, 635/667 nm fluorescence, primary screen (AID 1116); conditions: 635 nm fluorescence, higher = more signal
# Torsin-1A-interacting protein 1 (Homo sapiens), sequence (Q5JTV8 whole entry, looked up): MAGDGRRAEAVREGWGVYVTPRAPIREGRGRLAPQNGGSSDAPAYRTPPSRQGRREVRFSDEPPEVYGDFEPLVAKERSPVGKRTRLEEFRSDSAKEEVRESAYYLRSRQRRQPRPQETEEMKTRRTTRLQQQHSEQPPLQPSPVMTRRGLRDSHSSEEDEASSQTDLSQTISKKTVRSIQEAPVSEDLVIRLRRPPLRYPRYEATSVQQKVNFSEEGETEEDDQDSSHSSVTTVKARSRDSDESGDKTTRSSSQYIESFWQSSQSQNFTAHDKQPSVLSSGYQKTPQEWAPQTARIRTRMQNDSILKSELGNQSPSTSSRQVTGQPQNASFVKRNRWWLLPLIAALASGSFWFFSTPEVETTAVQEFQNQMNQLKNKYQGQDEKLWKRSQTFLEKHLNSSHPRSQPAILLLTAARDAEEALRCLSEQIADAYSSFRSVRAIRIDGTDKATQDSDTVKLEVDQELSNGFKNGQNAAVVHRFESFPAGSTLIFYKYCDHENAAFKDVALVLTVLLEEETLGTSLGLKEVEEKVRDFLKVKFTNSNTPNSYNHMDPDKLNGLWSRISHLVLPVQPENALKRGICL
# [20] = target: Alpha-bungarotoxin (Bungarus multicinctus) (UniProt P60615); assay: compounds binding labelled alpha-BTX control protein – biochemical, small-molecule microarray, Alexa647 label, 635/667 nm fluorescence, artefact control for SMM control protein annotation, profiling panel (AID 1117); conditions: alpha-BTX-A647 binding fluorescence, higher = more signal
# Alpha-bungarotoxin (Bungarus multicinctus), sequence (P60615 whole entry, looked up): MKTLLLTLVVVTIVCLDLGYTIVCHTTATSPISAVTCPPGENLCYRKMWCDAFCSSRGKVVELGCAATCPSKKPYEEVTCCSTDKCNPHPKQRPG
SMILES,composite z-score [1],composite z-score [2],composite z-score [3],z-score [4],composite z-score [5],composite z-score [6],composite z-score [7],composite z-score [8],composite z-score [9],composite z-score [10],composite z-score [11],z-score [12],composite z-score [13],composite z-score [14],composite z-score [15],composite z-score [16],composite z-score [17],composite z-score [18],composite z-score [19],composite z-score [20]
O=C1NCC(=O)N2[C@@H]1C[C@@H](C(=O)O)[C@H]2c1ccc(O)cc1,1.41,-0.0052,0.128,-0.22 (inactive),0.944,1.32,-0.0519,1.37,1.78,0.571,1.4,2.63,0.834,0.458,-0.451,-0.0758,0.123,-0.36,-0.0956,0.707
COC(=O)C1(Cc2ccccc2)C=C2C(=C(C(C)C)C(=O)C2C)CN1 (stereo not given),-1.21,1.34,1.36,1.62 (inactive),-0.713,-1.51,-0.449,-0.482,-1.41,1.35,-0.549,-0.735,-1.41,1.09,1.54,0.152,0.109,0.593,1.73,-0.473
COc1ccc([Si](C)(C)[C@H]2[C@H](CC(=O)N3Cc4ccccc4C[C@H]3CO)O[C@@]3(C(=O)N(Cc4cccc(N5CCCCC5=O)c4)c4ccccc43)[C@@H]2C)cc1,1.2,-0.205,-0.181,-0.519 (inactive),1.14,0.262,0.795,1.27,1.12,0.94,0.551,-3.77,0.983,-0.226,-0.48,-0.043,-0.0553,-0.0206,0.547,0.244
COC(=O)C[C@H]1O[C@]2(C(=O)N(C)c3ccccc32)[C@@H](C)[C@@H]1[Si](C)(C)c1ccc(C)cc1,0.486,-0.276,-0.203,-0.283 (inactive),0.749,0.96,0.41,0.958,0.501,0.0223,1.15,-2.92,0.375,0.196,-0.0787,-0.136,-0.393,-0.121,0.346,0.638
CC(C)CCC[C@@H](C)[C@H]1CC[C@@]2(C)C3=C(CC[C@]12C)[C@@]1(C)CC[C@H](OC(=O)c2ccc(Br)cc2)C(C)(C)C1CC3 (stereo not given in full),0.27,-0.153,-0.331,-1.13 (inactive),0.609,0.55,0.593,0.506,0.391,0.26,-0.298,0.132,0.711,0.132,-0.442,-0.157,-0.0977,-0.18,0.162,0.204
COc1ccc(C(O)C2C=CC3C(=O)N(C)C(=O)C3N2N2CCCCC2)cc1 (stereo not given),1.23,0.297,0.378,1.33 (inactive),0.632,1.09,0.579,0.306,0.224,1.31,0.069,0.633,0.108,0.204,0.3,0.1,0.457,1.07,2.36,0.55
COc1cc(CO)cc(I)c1O[C@H]1C=C(C(=O)NCCO)C[C@@H](N(Cc2ccc(F)cc2)C(=O)C2CCCO2)[C@@H]1O (stereo not given in full),0.0885,-0.139,-0.697,-0.0727 (inactive),0.182,0.1,0.346,0.203,0.208,0.676,-0.284,0.561,0.407,-0.0131,-0.402,-0.124,-0.338,-0.0312,-0.0829,0.988
O=C1OCC=C[C@H]2OC34C=CCN(c5ccc(Cl)cc5)C(=O)[C@H]3N(CCCCCO)C(=O)[C@@H]4[C@@H]12 (stereo not given in full),0.311,-0.204,0.822,-0.784 (inactive),-1.23,-1.26,-1.44,-1.51,-1.22,-0.262,-0.932,-0.621,-1.92,-0.501,0.0666,-0.172,0.0121,0.347,0.0462,-1.64
C=C(CCCC)C(=O)CC[C@@H](OC(=O)c1cccnc1)c1ccccc1OCCO,0.996,-0.0709,0.515,4.97 (inactive),0.341,-0.164,-0.183,0.296,-0.265,1.16,-0.266,-3.05,-0.0055,-1.11,-1.07,-0.091,-0.138,-0.117,0.684,0.583
Cc1ccc(S[C@]2(C(=O)NCC(F)(F)F)CC(=O)N(Cc3ccccc3)[C@@H]2c2ccc(CO)cc2)cc1,1.54,0.382,0.767,-0.676 (inactive),-0.409,-0.507,-0.938,-0.763,-1.32,-0.0219,-0.341,-1.54,-1.73,-0.23,0.526,-0.169,-0.268,-0.186,0.122,-0.0421
O=c1cccc(-c2cccc(Cl)c2)o1,0.261,0.177,0.114,0.269 (inactive),0.227,0.415,0.167,0.149,-0.0521,0.338,0.0546,0.268,0.128,-0.137,-0.137,-0.228,-0.338,-0.229,0.432,0.0698
C=C[C@@H](C)[C@H](OC(=O)Nc1ccc(SC)cc1)c1ccc(OCCO)cc1,-0.435,-0.0748,0.626,-1.91 (inactive),-0.553,-1.14,-0.541,-0.138,-0.773,-0.0131,-0.868,2.09,-1.03,-0.163,0.649,0.0423,-0.206,1.41,-0.111,0.0265
C=CCN1C(=O)[C@@]2(O[C@@H](CCn3cc([C@H](O)c4ccccc4)nn3)[C@H]([Si](C)(C)c3ccc(OC)cc3)[C@H]2C)c2ccccc21,1.52,-0.0203,0.0047,-0.56 (inactive),0.756,0.658,0.32,1.19,0.694,0.0239,0.733,-3.04,0.245,0.134,-0.506,0.0973,-0.0769,0.0308,0.676,1.21
C=C[C@H](COC(C)=O)NS(=O)(=O)c1ccc(Br)cc1,0.786,-0.247,-0.272,0.485 (inactive),-0.28,-0.384,0.141,0.128,0.516,0.294,-0.292,0.55,0.0605,-0.173,-0.766,-0.0721,0.0121,-0.219,0.168,0.0669
CCCC[C@@H]1C[C@H]1[C@@H](NC(=O)c1ccccc1)c1ccc(Cl)cc1,-1.24,0.15,1.01,-1.93 (inactive),-1.38,-1.78,-1.77,-2.35,-1.36,0.39,-1.15,-1.65,-1.86,0.014,1.42,-0.247,-0.209,0.253,1.23,-1.51
Cc1ccc(F)cc1S(=O)(=O)N[C@@H]1CCN(Cc2ccc(OC(C)C)cc2)C1,-0.38,-0.428,-0.272,2.97 (inactive),-0.514,-0.654,-0.662,-0.746,0.183,0.834,-1.22,-3.58,0.2,-0.892,-1.14,-0.103,-0.153,0.0771,0.224,-0.688
COc1c(C)cc(-c2cc3c(c(-c4ccccc4)n2)[Si](C(C)C)(C(C)C)OC3)cc1C,0.0039,0.068,-0.676,-0.0426 (inactive),-0.216,-0.39,0.186,-0.355,0.189,1.08,-0.689,-0.268,-0.0473,-0.319,-0.119,-0.184,-0.153,-0.122,-0.16,0.857
C=CCOC(=O)[C@H]1[C@@H]2C(=O)O[C@@H](c3ccccc3)[C@@H](c3ccccc3)N2[C@@H](c2ccc(OCCOC(=O)[C@H]3C[C@H]4C(=O)N[C@@H](CCCC[N+](C)(C)C)C(=O)N4[C@H]3c3cccc(OCCO)c3)cc2)[C@]12C(=O)Nc1ccc(I)cc12,1.1,-0.179,-0.0243,0.997 (inactive),0.809,0.701,0.335,0.376,0.763,0.111,0.62,-1.38,0.73,0.727,0.119,-0.0721,-0.138,0.0051,0.62,0.113
C=CC[C@@]1(C(=O)O)N=C(c2ccc(OCCCO)cc2)O[C@@H]1c1ccccc1,1.96,-0.2,0.584,-0.701 (inactive),-0.21,1.06,-1.9,-1.15,-0.659,-0.361,1.35,0.0165,-1.5,-0.815,-1.41,0.499,0.265,2.02,4.53,2.51
[N-]=[N+]=Nc1ccccc1C[C@]1(C(=O)NCc2ccccc2)N=C(c2ccc(OCCCO)cc2)O[C@H]1c1ccccc1,1.13,0.966,1.01,0.843 (inactive),1.09,-0.235,-0.269,0.461,-0.684,0.784,1.08,-1.58,-0.397,2.03,0.848,0.0357,0.28,1.85,1.39,1.77
COC(=O)c1c(CC[C@@H](CO)NC(=O)N[C@H](Cn2cc(-c3ccccc3C)nn2)C(C)C)oc(C(C)=O)c1C(=O)OC,0.404,-0.177,-0.076,-1.71 (inactive),0.289,-0.79,-0.937,-0.806,-0.482,-0.252,-0.794,-0.515,-0.645,-0.0696,-0.637,-0.169,-0.0553,0.0099,0.441,0.879
